Experimental data taken from the supplement of paper PMC4166925.
± gives the standard deviation of the averaged measurements. Over roughly 33,000 sequences, “E-score (dimensionless, -0.5 to 0.5)” has its median near -0.049; the highest 2% begin near 0.37. The sample as a whole holds a higher share of the highest values than the screen did.

The sequences below were run on T1, PmTbr T-box DNA-binding domain (GST fusion) (assay: PBM E-score of 8-mer (E-score (dimensionless, -0.5 to 0.5)); Tbr is Tbrain of the sea star Patiria miniata (Pm) or the sea urchin Strongylocentrotus purpuratus (Sp); higher = stronger binding preference). Conditions: the construct has about 5 more residues each side.
T1 sequence: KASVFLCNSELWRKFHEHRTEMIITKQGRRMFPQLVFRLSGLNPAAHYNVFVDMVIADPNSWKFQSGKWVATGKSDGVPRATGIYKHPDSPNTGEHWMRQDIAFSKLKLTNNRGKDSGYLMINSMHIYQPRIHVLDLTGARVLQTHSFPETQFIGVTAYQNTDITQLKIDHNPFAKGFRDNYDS
How it was run: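 Universal Agilent oligonucleotide arrays, made double-stranded by primer extension, were incubated with 200 nM GST-fused Tbr T-box DNA-binding domain in PBS (pH 7.5). The protein was expressed in BL21 E. coli at 20 °C and purified by glutathione affinity chromatography. After scanning and quantification, the Universal PBM Analysis Suite assigned an enrichment E-score to each ungapped 8-mer, averaged over duplicate arrays.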

Row | Sequence | PBM E-score of 8-mer
1 | ACGGTGCA | 0.0807 ± 0.013
2 | AATCGCAG | 0.0445 ± 0.062
3 | CCATCTCG | -0.0242 ± 0.099
4 | CAGCCAGA | -0.0394 ± 0.019
5 | AGGGTGGC | 0.191 ± 0.011
6 | ACGGGCAA | -0.133 ± 0.057
7 | CAGGTGCA | 0.277 ± 0.021
8 | CTAGGTCA | 0.00648 ± 0.021
9 | ATTGTCGA | 0.0764 ± 0.052
10 | AGCACCTC | 0.4279 ± 0.0012
11 | CTGCGATA | 0.169 ± 0.046
12 | GAAGTGTC | 0.454 ± 0.0065
13 | CACCACAG | 0.131 ± 0.004
14 | ATAGTGTC | 0.335 ± 0.011
15 | ACGTACTC | 0.061 ± 0.028
16 | CTTCACGC | 0.356 ± 0.04
17 | CGGTGAGA | 0.236 ± 0.0071
18 | ATTCGCGC | 0.39 ± 0.021
19 | CATCACAA | 0.179 ± 0.006
20 | AGAGGTGC | 0.411 ± 0.0084
21 | ACACGTCA | 0.361 ± 0.0048
22 | CGGTGGGA | -0.0368 ± 0.0018
23 | ATCCTTCA | -0.143 ± 0.044
24 | CTTGTCAC | 0.405 ± 0.015

Row | Sequence | PBM E-score of 8-mer
25 | ACGTGTCT | 0.198 ± 0.0036
26 | AAGCGAAT | -0.167 ± 0.0081
27 | CCCCTCTA | -0.143 ± 0.088
28 | GCATTGCA | -0.0859 ± 0.03
29 | AAGGTGCG | 0.45 ± 0.014
30 | CGAGGGCA | -0.019 ± 0.015
31 | CCAACACA | 0.241 ± 0.023
32 | GGGTTCGA | -0.0834 ± 0.013
33 | CGTCACAC | 0.433 ± 0.017
34 | GGGCGCTA | 0.346 ± 0.018
35 | CTGTCTTC | 0.0449 ± 0.021
36 | AACACCCC | 0.433 ± 0.0072
37 | ACACGTGT | 0.403 ± 0.023
38 | TCCGCACA | 0.104 ± 0.058
39 | CGCTAACC | 0.256 ± 0.017
40 | CGTTGTGA | 0.2 ± 0.0095
41 | AGTTGACG | 0.153 ± 0.053
42 | CTGACAGC | 0.289 ± 0.011
43 | CGGCAATA | -0.0175 ± 0.065
44 | ATAACCAA | -0.112 ± 0.038
45 | CCCAAGTA | -0.0284 ± 0.033
46 | GTGTCAAC | 0.466 ± 0.007
47 | TCACCCGA | 0.0689 ± 0.025
48 | GAATTGTC | 0.184 ± 0.0043

Row | Sequence | PBM E-score of 8-mer
49 | AGGCGAAA | -0.0128 ± 0.028
50 | AATCTTCA | -0.068 ± 0.038
51 | CCCGAATC | 0.00343 ± 0.029
52 | CCCCAGAC | -0.109 ± 0.082
53 | CGCTCATA | -0.08565 ± 0.00083
54 | TCACACCA | 0.48075 ± 0.00012
55 | CACAGTCC | 0.0117 ± 0.032
56 | CGCTTGAA | -0.191 ± 0.056
57 | AAGAGCGT | -0.119 ± 0.04
58 | GTGACACA | 0.416 ± 0.0096
59 | GCTTGTAA | -0.0775 ± 0.029
60 | CAAGTGTG | 0.433 ± 0.0066
61 | ACCGACAA | -0.0367 ± 0.05
62 | AGAGTGAA | 0.0596 ± 0.056
63 | CGGTTAGA | -0.182 ± 0.026
64 | ATTCACAC | 0.4763 ± 0.0034
65 | ATCAGGTC | -0.169 ± 0.12
66 | AGAGGTCA | -0.0997 ± 0.006
67 | AGCGAACA | 0.0494 ± 0.02
68 | ATAGGGGG | -0.0469 ± 0.086
69 | AGAGTGAT | 0.239 ± 0.0043
70 | GACACGTA | 0.317 ± 0.029
71 | CTCGCGCA | 0.191 ± 0.024
72 | CGAGTGCG | 0.225 ± 0.033

Row | Sequence | PBM E-score of 8-mer
73 | CGGCCCTA | -0.249 ± 0.019
74 | CTGCCAAC | 0.0539 ± 0.0096
75 | GGTGCTAA | 0.4753 ± 0.00081
76 | CTAGGATC | -0.255 ± 0.018
77 | CTGGTGTC | 0.341 ± 0.023
78 | ATTCTCAG | 0.0465 ± 0.077
79 | CTGTGAGA | 0.314 ± 0.0081
80 | CTGCTTGC | -0.132 ± 0.025
81 | AGACACCT | 0.4559 ± 0.0013
82 | ATGTGCGC | 0.138 ± 0.0009
83 | CATCACAC | 0.4576 ± 0.0032
84 | GATTCAGA | -0.206 ± 0.0085
85 | CTCTAAGA | -0.271 ± 0.053
86 | CCCAAACG | -0.119 ± 0.045
87 | CCAGAGGC | 0.0947 ± 0.07
88 | AGAGTACC | -0.132 ± 0.064
89 | ATAGCACG | 0.358 ± 0.017
90 | ATCTCACA | 0.372 ± 0.021
91 | TGTGAACA | 0.4216 ± 0.0014
92 | CACACCTA | 0.476 ± 0.009
93 | CGCGCTAG | 0.159 ± 0.019
94 | AGTGTCTA | 0.213 ± 0.017
